# SW480 rerep – A quantitative high throughput screen for small molecules that induce DNA re-replication in SW480 colon adenocarcinoma cells | AID 624297, 2012 | Potency, µM (titrated, usually from 46.1 µM), actives largely listed as activators | 1.8% of 340,000 active | SW480 DNA re-replication, Hoechst DNA content imaging, 48 h; note: nearly all actives have a fitted effect of over 55% in size
#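 SW480 cells exposed to compounds for 48 hr at 37 C, 5% CO2, then Hoechst-stained 40 min. Nuclear DNA content imaged by fluorescence scanning (405 nm excitation, 500-530 nm emission); re-replication scored as increased high-intensity nuclei.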
# Giardia killer – Small Molecules that selectively kill Giardia lamblia: qHTS; 0.15% of 340,000 active; activity change, % at 7.66 µM, hits read low; Giardia lamblia trophozoite viability; in the data active = activity change below about -80%; inconclusive = between about -30% and that limit;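 note: parasites exposed to compound for two days anaerobically before the ATP read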
#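 ATP-content bioluminescence gauges trophozoite survival. Cells (100/well) receive compound and incubate anaerobically for 48 hrs at 37 deg C; detection reagent follows for 15-30 min at room temperature.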
# uPA surface inh – qHTS for Inhibitors of Cell Surface uPA Generation; AID 540303, 2011; Potency, µM (series often up to 38.3 µM), actives largely listed as inhibitors; 0.31% of 330,000 active; cell surface uPA generation assay, qHTS; active = well fitted inhibition curve with a large enough effect; inconclusive = small, poorly fitted or top-dose-only effect; inactive = no such curve, though single readings can be large or run the other way; tested in mouse RAW 264.7 cells; note: nearly all actives have a fitted effect of over 55% in size
# MCF10A rerep – A quantitative high throughput screen for small molecules that induce DNA re-replication in MCF 10a normal breast cells; MCF 10A DNA re-replication, Hoechst nuclear intensity, 48 h; Potency, µM (series often up to 46.1 µM), most hits filed as activators; 2.9% of 350,000 active; AID 624296, 2012; note: nearly all actives have a fitted effect of over 50% in size
# Numbers stand for hits; n = inactive; u = inconclusive; x = no result shown; [ ] = dose if it differs, or a comment. This is a sample that favours compounds with a hit; in the whole collection about 4.3% have one here. Unless noted, calls come from the whole dose curve; as a rule, active = well fitted activation curve with a large enough effect; inconclusive = small, poorly fitted or top-dose-only effect; inactive = no such curve, though single readings can be large or run the other way.
SMILES,SW480 rerep,Giardia killer,uPA surface inh,MCF10A rerep
CCOC(=O)c1nc2sc(C)c(C)c2c(=O)[nH]1,n,n,n,n
COc1ccc(N2CCN(Cc3nc4scc(-c5ccccc5)c4c(=O)[nH]3)CC2)cc1,n,n,n,n
O.O.O.O.O.O.O.O=S(=O)([O-])[O-].[Co+2],n,x,x,n
O=C1NC(=O)c2cc(Br)cc3cccc1c23,n,n,n,n
c1ccc(Nc2nc(NCc3ccco3)nc3nccnc23)cc1,x,n,x,x
Cc1cc2c(cc(C(=O)OCC(=O)NC3CCCCC3)n2C)o1,u,n,n,25.9µM
Fc1ccc(C2CC(c3ccco3)=NN2c2ccccc2)cc1 (centres undefined),21µM,n,n,0.92µM
O=C(N/N=C/c1ccccn1)c1cc(-c2cccc3ccccc23)n[nH]1,n,n,u,u
COc1ccc(OCCN2C(=O)c3ccccc3C2=O)cc1,n,n,n,n
CCc1c(C)sc2nc3c(C(=O)N4CCOCC4)cc(C(=O)c4ccccc4O)cn3c(=O)c12,n,n,n,n
COc1cc(/C=C/C(=O)OCC(=O)Nc2ccc3c(c2)OCCO3)ccc1O,n,n,n,n
C=C1CCN(C(Cc2ccccc2)C(=O)N2CCOCC2)S(=O)(=O)c2ccccc21 (centres undefined),x,n,x,x
S=c1[nH]nc(-c2cc(-c3ccccc3)n[nH]2)n1/N=C/c1cccc(Cl)c1,u,n,n,23µM
COc1cccc(CC2(CO)CCN(S(=O)(=O)c3ccc(OC)cc3OC)CC2)c1,n,n,n,n
CCN1C(=O)N(c2cccc3ccccc23)C(C)=CC1(C)C,n,n,n,n
O=C(Nc1cccc(-c2nc3ccccc3[nH]2)c1)c1cccc(NC(=O)c2ccco2)c1,15µM,n,x,u
O=C(NCCN1C(=O)S/C(=C\c2ccc(Cl)c(Cl)c2)C1=O)C1COc2ccccc2O1 (centres undefined),n,n,n,n
COc1cccc2oc3ccc(C#CC4(N)CCCCC4)cc3c(=O)c12,u,n,n,u
NC(=S)N=Nc1c(O)n(Cc2ccccc2)c2ccccc12,n,n,n,n
CCOCCCNC(=O)/C(C#N)=C/c1cc(Br)c(O)c(Br)c1,8.2µM,n,n,12µM
CSCCC(=O)N1CC[C@@H](N2CCN(c3ccccc3F)CC2)[C@H](O)C1,n,u,n,n
COC(=O)c1ccc(Nc2cc(C)nc3ccc(C)cc23)cc1,18µM,n,n,18µM
COc1ccc(S(=O)(=O)n2nc(OC(=O)c3c(-c4ccccc4Cl)noc3C)cc2N)cc1,n[9.22 µM],n,n,1.6µM
CCN(CC)C(=O)c1sc2nc(-c3cccs3)cc(-c3ccc(Cl)cc3)c2c1N,13µM,n,n,u
Cc1ccc(S(=O)(=O)CCc2nc3ccccc3n2CCC#N)cc1,u,n,n,18µM
SMILES,SW480 rerep,Giardia killer,uPA surface inh,MCF10A rerep
COc1ccc(CCc2cc(OC)c(OC)c(OC)c2)cc1,u,n,n,1.8µM
Cc1cc(Cl)ccc1NC(=O)C1CCN(S(C)(=O)=O)CC1,n,n,n,n
COc1ccccc1-n1c2nc3ccccc3nc2c2c(=O)n(-c3cc(C)cc(C)c3)cnc21,u,n,n,23µM
N#C/C(=C\c1cccc(O)c1)C(=O)N1CCCCC1,u,n,n,18µM
Cc1cc(=O)oc2cc(NC(=O)C(C)Oc3cccc(Cl)c3)ccc12 (centres undefined),n,n,n,u
COc1ccc2nc(C)cc(NCc3ccc(F)cc3)c2c1,u,n,n,18µM
CCC(C)C(=O)Nc1nccs1 (centres undefined),1.46µM,n,n,n
CCc1nc2ccccc2[nH]1,n,n,n,n
COc1cccc(/C=C2\CCC(C3CCCC3)C2=O)c1 (centres undefined),n,n,n,n
O=[N+]([O-])c1ccc(NC(=S)NCc2ccncc2)cc1,n,n,n,n
COc1ccccc1C1N=C(Nc2nc3ccccc3o2)NC2=C1C(=O)CC(C)(C)C2 (centres undefined),x,n,x,x
COc1ccc(C2C3C=CCC(c4cccc(-c5ccc(N(C)C)cc5)c4)C3C(=O)N2Cc2ccccc2)cc1Cl (centres undefined),x,n,x,x
Cc1[nH]c(=S)c(C#N)c2c1CCCC2,n,n,n,n
Cc1ccc(-c2cc(C(F)F)n3ncc(C(=O)N4CCc5ccccc54)c3n2)cc1,7.3µM,n,u,2.6µM
Nc1nnc(-c2cc3ccccc3oc2=O)s1,n,n,n,n
CCN(CC)[C@@H](C)CN1c2ccccc2Sc2ccccc21,n,x,x,n
COc1cc(NC(=O)c2cnc(NCc3ccccc3)nc2C)cc(OC)c1OC,n,n,n,n
CC(C)CCC[C@@H](C)[C@H]1CC[C@H]2[C@@H]3CC[C@@H]4C[C@H](O)CC[C@]4(C)[C@H]3CC[C@]12C,n,x,x,n
CC(=O)Nc1cccc(Oc2ncnc3scc(-c4ccc(C(C)C)cc4)c23)c1,u,n,n,23µM
Cn1nc(-c2ccccc2)c(CSc2ccccc2)c1Cl,u,n,n,13µM
CC[C@@]1(C(=O)OC)N[C@H](CN(C)S(=O)(=O)c2ccc(OC)cc2)[C@@H]2C(=O)N(C)C(=O)[C@@H]21,u,n,n,n
c1ccc2c(N3CCCCCC3)nc(-c3ccncc3)nc2c1,n,n,n,u
CCN(CC)S(=O)(=O)c1cc(NC(=O)C(C)N2CCN(c3ccccn3)CC2)ccc1C (centres undefined),n[1.84 µM],n,n,n
O=C(N/N=C/c1ccccc1)c1ccco1,n,n,n,n
Cc1nc(SCC(=O)NCC2CCCO2)c2cc(-c3ccccc3)sc2n1 (centres undefined),n,n,8.9µM,21µM
SMILES,SW480 rerep,Giardia killer,uPA surface inh,MCF10A rerep
CC1CCCC(NC(=O)Cn2c(Cl)nc3c2c(=O)n(C)c(=O)n3C)C1C (centres undefined),n,n,n,n
Cc1ccc(NC(=O)COC(=O)C2(c3ccc(Cl)cc3)CCCC2)cc1,u,n,n,20.6µM
COc1cc(NC(=O)c2cccs2)c(OC)cc1NC(=O)CCC(=O)Nc1ccc(C)cc1,u,n,n,20.6µM
COC(=O)/C=C/COc1ccccc1[N+](=O)[O-],u,n,11µM,u
CS(=O)(=O)N1CCCC(C(=O)NC2CCCCCCC2)C1 (centres undefined),n,n,n,23.1µM
Fc1ccc(N2C(=S)SC(=Nc3ccccc3)C2=Nc2ccccc2)cc1,n,n,n,n
CC(NC(=O)/C(C#N)=C/c1ccc([N+](=O)[O-])o1)c1ccccc1 (centres undefined),3.7µM,n,n,3.7µM
Cn1cc(CNCc2cnc3ccccn23)c(-c2ccc(Oc3ccccc3)cc2)n1,n,n,n,n
CN1CCN(NC(=O)c2cccc(C(F)(F)F)c2)CC1,5.8µM,n,n,n

# Assay outcomes (PubChem BioAssay)
